Here are results for 15 compounds from PubChem BioAssay.

For part of these data: Measured potencies and affinities stand elsewhere. Active and inactive are the calls of the source.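 The calls were made as follows, unless noted: active = dose curve with midpoint inside tested range, moderate steepness, plateau gap beyond fit error, low compound glow and bead-link interference; inactive = the rest.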

The target in experiment [1] is Cell division control protein 42 homolog (Homo sapiens) (UniProt P60953). Kind of experiment: inhibition of fluorescent GTP binding to constitutively active Cdc42 – biochemical, multiplex bead flow cytometry, Bodipy-FL-GTP, dose response (AID 1333;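 active = fitted half-maximal concentration within the tested dose range, moderate curve steepness, a statistically real signal drop, and little compound fluorescence or tag-binding interference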).
Sequence of Cell division control protein 42 homolog (Homo sapiens) (P60953 whole entry, looked up): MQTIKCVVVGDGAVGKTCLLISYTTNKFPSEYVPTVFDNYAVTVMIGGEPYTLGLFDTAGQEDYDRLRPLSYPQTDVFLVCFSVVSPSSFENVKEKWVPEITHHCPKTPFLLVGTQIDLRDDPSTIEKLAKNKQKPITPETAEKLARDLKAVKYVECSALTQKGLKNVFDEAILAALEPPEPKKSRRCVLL
Experiment [2] shares this target. The experiment in a line: inhibition of fluorescent GTP binding to wildtype Cdc42 – biochemical, multiplex bead flow cytometry, Bodipy-FL-GTP, dose response (AID 1334;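 active = fitted half-maximal concentration within the tested range, moderate curve steepness, significant signal drop, and little compound fluorescence or bead-linkage interference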). The following applies: bead-based flow cytometry, Bodipy-FL-GTP binding to GST-Cdc42; at 100 µM (top of the series) unless noted. For orientation: In flow cytometry, cells or beads pass a laser one at a time.

Experiment [3] has as its target GTPase HRas (Homo sapiens) (UniProt P01112). The experiment in a line: Ras wt fluorescent GTP loading blockade – biochemical, wildtype, multiplex bead flow cytometry, dose response (AID 1335;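 active = fitted half-maximal concentration within 10 nM to 100 µM, steepness 0.5 to 2, significant signal drop, low assay interference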). The following applies: bead-based flow cytometry, Bodipy-GTP binding to GST-Ras; at 100 µM (top of the series) unless noted.
The test system of experiment [4] is Ras-related protein Rab-7a (dog), GTP binding. Kind of experiment: blockers of fluorescent GTP binding to Rab7 – biochemical, wildtype, multiplex bead flow cytometry, dose response (AID 1336; call rule not given here).
For experiment [5], the target named is Ras-related C3 botulinum toxin substrate 1 (Homo sapiens) (UniProt P63000). Kind of experiment: inhibition of wildtype Rac1 nucleotide loading – biochemical, multiplex bead flow cytometry, dose response (AID 1340). To be noted: GST-Rac1 beads, Bodipy-FL-GTP binding; at 100 µM (top of the series) unless noted.
Experiment [6] addresses GTPase HRas (Homo sapiens) (UniProt P01112). Kind of experiment: blockade of GTP loading onto mutant Ras – biochemical, activated mutant, multiplex bead flow cytometry, dose response (AID 1341;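 active = dose-response curve with midpoint inside the tested range, moderate steepness, significant amplitude and little compound fluorescence or bead-attachment interference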;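 also: GST-tagged constitutively activated Ras mutant immobilized on beads and multiplexed with other GTPases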).

Sequence of GTPase HRas (Homo sapiens) (P01112 whole entry, looked up): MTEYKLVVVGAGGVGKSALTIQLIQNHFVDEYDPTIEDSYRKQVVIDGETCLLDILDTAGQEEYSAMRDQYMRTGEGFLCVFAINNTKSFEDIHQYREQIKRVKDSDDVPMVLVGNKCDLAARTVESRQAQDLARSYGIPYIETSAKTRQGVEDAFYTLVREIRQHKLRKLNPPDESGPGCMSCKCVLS

`COc1ccccc1NC(=O)CSc1ccc2nnc(-c3cccnc3)n2n1`: the result in experiment [1], in experiment [4] and in experiment [6] was inactive. In addition, the fluorescence, percent of control (lower = inhibition) in experiment [2] is 36.4%. The compound also displayed a GTP binding, percent of control in experiment [3] of 49%. Besides, the GTP binding signal, raw median fluorescence (lower = inhibition) (MCF (arbitrary fluorescence units)) in experiment [5] came to 114.
As for `Cc1c(C(=O)N2CCc3ccccc3C2)oc2ccc(S(=O)(=O)N3CCCCCC3)cc12`, the result in experiment [1], in experiment [4] and in experiment [6] was inactive. The fluorescence, percent of control (lower = inhibition) in experiment [2] was 56.2%. In experiment [3], this compound displayed a GTP binding, percent of control of 76%. For the same compound, the GTP binding signal, raw median fluorescence (lower = inhibition) (MCF (arbitrary fluorescence units)) in experiment [5] worked out at 274.
Regarding `NC(=O)N=Nc1c(O)[nH]c2c(Br)cc(Br)cc12`, the call in experiment [1], in experiment [4] and in experiment [6] was inactive. Besides, the fluorescence, percent of control (lower = inhibition) in experiment [2] is 37.2%. The compound further displayed a GTP binding, percent of control in experiment [3] of 81.4%. The compound further displayed a GTP binding signal, raw median fluorescence (lower = inhibition) (MCF (arbitrary fluorescence units)) in experiment [5] of 213.
With `Cc1ccc(-c2noc(CN3C(C)CCCC3C)n2)cc1` (stereo not given), the result in experiment [1], in experiment [4] and in experiment [6] was inactive. Further, the fluorescence, percent of control (lower = inhibition) in experiment [2] was determined as 51.1%. In experiment [3], this compound yielded a GTP binding, percent of control of 62.9%. The compound further came in with a GTP binding signal, raw median fluorescence (lower = inhibition) (MCF (arbitrary fluorescence units)) in experiment [5] of 216.
In the case of `CCC(/C=C1\Sc2ccc(OC)cc2N1CCO)=C\c1sc2ccc(OC)cc2[n+]1CCO`, the outcome in experiment [1], in experiment [4] and in experiment [6] was inactive. Further, the fluorescence, percent of control (lower = inhibition) in experiment [2] came out at 22.6%. Also, in experiment [3], the GTP binding, percent of control turned out to be 46.8%. In experiment [5], this compound gave a GTP binding signal, raw median fluorescence (lower = inhibition) (MCF (arbitrary fluorescence units)) of 187.
Take `O=C(CNC(=O)Cc1ccccc1)N=Nc1c(O)n(Cc2ccc3c(c2)OCO3)c2ccccc12`: the result in experiment [1], in experiment [4] and in experiment [6] was inactive. For the same compound, the fluorescence, percent of control (lower = inhibition) in experiment [2] was found to be 36.1%. Moreover, the GTP binding, percent of control in experiment [3] worked out at 48.5%. The same compound registered a GTP binding signal, raw median fluorescence (lower = inhibition) (MCF (arbitrary fluorescence units)) in experiment [5] of 112.
Take `Cc1nnc2ccc(-c3ccc(NC(=O)c4ccco4)cc3)nn12`: the result in experiment [1], in experiment [4] and in experiment [6] was inactive. Besides, the fluorescence, percent of control (lower = inhibition) in experiment [2] stood at 69.8%. For the same compound, the GTP binding, percent of control in experiment [3] came to 109%. In addition, the GTP binding signal, raw median fluorescence (lower = inhibition) (MCF (arbitrary fluorescence units)) in experiment [5] worked out at 215.
Take `CS(=O)(=O)N1CCN(C(=O)C2c3ccccc3Oc3ccccc32)CC1`: the compound was called inactive in experiment [1], in experiment [4] and in experiment [6]. In experiment [2], the fluorescence, percent of control (lower = inhibition) came to 36.7%. For the same compound, the GTP binding, percent of control in experiment [3] turned out to be 78.7%. Also, in experiment [5], the GTP binding signal, raw median fluorescence (lower = inhibition) (MCF (arbitrary fluorescence units)) worked out at 268.
As to `O=[N+]([O-])c1ccc(/C=C/C2=NN(c3ccccc3)C(c3ccco3)C2)cc1` (stereo not given), the outcome in experiment [1], in experiment [4] and in experiment [6] was inactive. Moreover, the fluorescence, percent of control (lower = inhibition) in experiment [2] came out at 135%. For the same compound, the GTP binding, percent of control in experiment [3] was 132%. The compound further registered a GTP binding signal, raw median fluorescence (lower = inhibition) (MCF (arbitrary fluorescence units)) in experiment [5] of 258.
In the case of `COc1ccc(C(=O)N/N=c2\oc3ccccc3cc2C(N)=O)cc1`, the outcome in experiment [1], in experiment [4] and in experiment [6] was inactive. The fluorescence, percent of control (lower = inhibition) in experiment [2] worked out at 36.1%. Moreover, in experiment [3], the GTP binding, percent of control was 82.6%. Besides, the GTP binding signal, raw median fluorescence (lower = inhibition) (MCF (arbitrary fluorescence units)) in experiment [5] was 207.
Regarding `CC1Cc2ccccc2N1S(=O)(=O)c1cccc(C(=O)NCCCO)c1` (stereo not given), the compound was called inactive in experiment [1], in experiment [4] and in experiment [6]. Moreover, in experiment [2], the fluorescence, percent of control (lower = inhibition) is 38.5%. In addition, the GTP binding, percent of control in experiment [3] amounted to 85.5%. In experiment [5], this compound yielded a GTP binding signal, raw median fluorescence (lower = inhibition) (MCF (arbitrary fluorescence units)) of 323.
Regarding `Nc1[nH]nc2ncc3cc4ccccc4nc3c12`, the result in experiment [1], in experiment [4] and in experiment [6] was inactive. Besides, the fluorescence, percent of control (lower = inhibition) in experiment [2] is 34.1%. Also, the GTP binding, percent of control in experiment [3] was 71.9%. In experiment [5], this compound registered a GTP binding signal, raw median fluorescence (lower = inhibition) (MCF (arbitrary fluorescence units)) of 153.
As for `CCN(CC)c1ccc(/C=N/OCC(=O)Nc2cccc(C)c2)cc1`, the outcome in experiment [1], in experiment [4] and in experiment [6] was inactive. In addition, the fluorescence, percent of control (lower = inhibition) in experiment [2] stood at 65.3%. In experiment [3], the GTP binding, percent of control amounted to 74.6%. The GTP binding signal, raw median fluorescence (lower = inhibition) (MCF (arbitrary fluorescence units)) in experiment [5] is 0.
With `O=C(COc1ccccc1/C=C\c1[nH]c(=O)[nH]c(=O)c1[N+](=O)[O-])Nc1ccccc1`, the result in experiment [1], in experiment [4] and in experiment [6] was inactive. Also, in experiment [2], the fluorescence, percent of control (lower = inhibition) turned out to be 29.1%. This compound also registered a GTP binding, percent of control in experiment [3] of 77.1%. The same compound displayed a GTP binding signal, raw median fluorescence (lower = inhibition) (MCF (arbitrary fluorescence units)) in experiment [5] of 191.
For `O=C(O)/C=C\C(=O)Nc1cccc(C(=O)Nc2cccc(O)c2)c1`, the call in experiment [1], in experiment [4] and in experiment [6] was inactive. Moreover, the fluorescence, percent of control (lower = inhibition) in experiment [2] stood at 38.6%. Moreover, the GTP binding, percent of control in experiment [3] was 84.2%. In experiment [5], this compound registered a GTP binding signal, raw median fluorescence (lower = inhibition) (MCF (arbitrary fluorescence units)) of 162.
